Sampled rows, rich in hits. Any-hit rate of the full collection: about 21%.
Pf growth 96h: P. falciparum growth inhibition at 96 hours. P. falciparum luciferase reporter growth, 96 h. AID 504834. Potency, µM (top dose mostly 28.7 µM), without a hit: top-dose activity change, negative = inhibition, usual class: inhibitors. 320,000 compounds, 6.9% hits; note: potency is the fitted concentration of half-maximal effect; % is set by controls: 0 for no effect and ±100 for the full control effect
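Infected RBCs, 2% Hct / 0.05% parasitemia final; luciferase-reporter P. falciparum; cpd 96 h, 37 C, 5% CO2; luciferase detection reagent; luminescence.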
Pf growth 48h: inhibits P. falciparum growth in the first generation, 48 h; Potency, µM (top dose mostly 28.7 µM), for inactives: at the highest dose activity change, negative = inhibition, actives largely listed as inhibitors; 310,000 compounds, 5.9% hits; P. falciparum luciferase growth in erythrocytes, 48 h; note: potency is the fitted concentration of half-maximal effect; % is set by controls: 0 for no effect and ±100 for the full control effect
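Luminescence readout; reporter = integrated firefly luciferase in P. falciparum. RBC culture at 2% hematocrit, 0.1% parasitemia final, 37 C/5% CO2; decreased signal taken as growth inhibition.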
Shiga inhibitor: blocks Shiga toxin action in Vero cells; Vero cells, Shiga toxin protein synthesis inhibition reporter; inhibition, % at 38.7 µM; 290,000 compounds, 9.2% hits; in the data active = inhibition mostly above about 28%, no sharp cut-off; inactive = mostly below about 43%; note: 0% is about no effect
Cycloheximide cs: counter-screen hit for Shiga toxin inhibitors, cycloheximide; cell reporter, cycloheximide protein synthesis inhibition counterscreen; max response, %; 300,000 compounds, 12% hits; AID 2314; in the data active = max response mostly above about 13%, no sharp cut-off; inactive = mostly below about 14%; note: read at 38.3 µM for the half of the compounds with a filed dose; 0% is about no effect
NS1 function inh: inhibitors of influenza NS1 protein function; Potency, µM (titrated, usually from 46.1 µM), for inactives: at the top dose activity, positive = more growth; 270,000 compounds, 0.4% hits; AID 2326; calls by dose curve; note: potency is the fitted concentration of half-maximal effect; actives are rising curves; nearly all actives have a fitted effect of over 50% in size
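Growth recovery, yeast-based: influenza A NS1 expressed in S. cerevisiae causes slow growth, and suppressors are detected by OD600. The parent strain without NS1 is used as positive control.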
Starred values were filed as active, the others as inactive; i = inactive; ? = inconclusive; nt = not tested or not shown; [ ] = dose if it differs, or a comment. Unless noted, calls come from the whole dose curve; as a rule, active = well fitted inhibition curve with a large enough effect; inconclusive = small, poorly fitted or top-dose-only effect, or another doubt; inactive = no such curve, though single readings can be large or run the other way.

SMILES	Pf growth 96h	Pf growth 48h	Shiga inhibitor	Cycloheximide cs	NS1 function inh
CCOC(=O)CC1C(=O)NCCN1C1CCCC1 (stereo not given)	13.2%	55.1%	1.1	-1.6	2.2%
O=C(COC(=O)c1ccco1)Nc1ccc2c(c1)OCO2	20.8%	14.5%	52.9*	24.6*	2.5%
O=C(COc1ccc2c3c(c(=O)oc2c1)CCC3)NCC(O)c1ccccc1 (stereo not given)	11.8%	19.8%	12.6	9.1	-14.3%
CCc1nc(SCc2ccc(OC)cc2)n[nH]1	8.1%	72.5%	32.0*	30.0*	20.1%
Cc1ccccc1Nc1nc(N)nc(CSCc2c(C)noc2C)n1	34.6%	15.1%	8.9	4.6	0.7%
COc1ccc(CC(NC(C)=O)C(=O)N2CCN(C(=O)Nc3cccc(F)c3)CC2)cc1OC (stereo not given)	18.5%	13.5%	-9.4	-1.5	1.2%
Cc1ccc(C2=NN(S(=O)(=O)c3ccccc3)C(c3ccccc3O)C2)cc1 (stereo not given)	?	?	69.3*	20.0*	nt
C=C(C)CSc1nnc(-c2cccc(Cl)c2)n1N	38.5%	69.0%	110.8*	41.5*	-10.1%
COc1cc(OC)cc(C(=O)/C=C2\Sc3ccccc3N2C)c1	87.2%	148.5%	42.1*	41.0*	-13.8%
CC/C(Cc1ccccc1)=N/NC(=O)c1cccc(Br)c1	12.3%	6.1%	46.5*	16.1	0.8%
CCC(C)[C@@H](N)C(=O)N/N=C/c1ccc2ncccc2c1 (stereo not given in full)	11.7µM*	?	12.9	6.4	4.9%
CCN(CC)c1ccc(N=Cc2ccccc2[N+](=O)[O-])cc1	-103.5%	2.33µM*	12.3	-1.7	-2.7%
COc1cc(/C=N/Nc2cccc(C)c2)ccc1OC(=O)c1ccco1	12.3%	-11.0%	19.7	38.6*	-4.3%
Cn1nnnc1Sc1nc(-c2cccnc2)nc2ccccc12	nt	nt	nt	nt	-7.8%
CC1(C)CC(=O)/C(=N/Nc2ccc(Cl)cc2)CO1	121.8%	145.0%	93.1*	31.8*	-6.7%
c1ccc(-c2nnc(-c3ccccn3)s2)nc1	197.5%	26.3%	53.8*	58.6*	11.6%
Nc1nonc1-n1nnc(C(=O)N/N=C/c2ccc(OCc3ccc(F)cc3)cc2)c1COc1ccccc1	-11.1%	-7.7%	-6.3	1.7	-42.4%
CC(C)(C)SCCNC(=O)c1ccc(NS(C)(=O)=O)cc1	3.9%	48.3%	36.1*	16.4*	-6.3%
Cc1c(I)c(=O)n(-c2ccccc2)n1C	-10.7%	-5.5%	-0.6	-3.5	nt
N#Cc1ccc2c(c1)C[C@]1(CCCCN3C(=O)c4ccccc4C3=O)Oc3c(c(=O)oc4ccc(F)cc34)C2O1	?	1.9µM*	i	-1.6	14.1%
CC(C)CC(C(=O)Nc1ccc2c(c1)OCCO2)N1C(=O)c2ccccc2C1=O (stereo not given)	?	nt	-10.1	-2.0	-1.7%
Cc1ccccc1NC(=O)c1ccc2nc(N3CCOCC3)sc2c1	?	-5.1%	38.1*	27.9*	-16.8%
Nc1ncc2c(n1)-c1cc(Cl)ccc1SC2	-43.8%	5.6%	-8.7	0.9	11.1%
O=C(CSc1ccc(-c2ccco2)nn1)NCc1ccc(F)cc1	-9.1%	-9.1%	-9.3	-1.0	1.3%
COCCNC(=O)CS(=O)(=O)Cc1nc(-c2ccc(C)cc2)oc1C	?	nt	-12.3	-1.6	?
SMILES	Pf growth 96h	Pf growth 48h	Shiga inhibitor	Cycloheximide cs	NS1 function inh
CN1/C(=C\C(=O)c2cccc([N+](=O)[O-])c2)Sc2ccccc21	160.6%	225.7%	97.1*	38.4*	-13.4%
CN1CCOc2cc(S(=O)(=O)NCc3ccc(S(N)(=O)=O)cc3)ccc21	2.9%	1.5%	-2.5	-0.9	9.9%
CCOc1ccc(CCNC(=O)CN2C(=O)NC3(CCCCCC3)C2=O)cc1OCC	?	13.1µM*	nt	nt	nt
CCc1ccccc1NC(=O)c1cnc2scc(C)n2c1=O	0.5%	37.4%	23.2	9.1	-34.4%
CN=C(C)/C(C(=O)OC)=C(/O)c1ccc(Cl)cc1Cl	34.4%	29.0%	-7.3	1.4	-3.3%
O=C(Nc1ccc2ccccc2c1)c1ccc(Cl)cc1Cl	i	-18.4%	31.7*	26.0*	4.7%
Cc1ccc(NC(=O)NC(=O)N(C(C)C)S(=O)(=O)c2ccc(C)cc2)cc1	111.6%	38.5%	31.4	22.6*	nt
Cc1ccccc1OCc1nc2ccccc2c(=O)n1/N=C/c1ccco1	?	-13.7%	63.6*	32.9*	-11.0%
Cc1cc(C(=O)Nn2cnc3ccccc3c2=O)ccc1[N+](=O)[O-]	26.8%	12.4%	-7.7	5.1	nt
CC(=O)Nc1sc(C)c(C)c1C(=O)OCC(=O)N(CC(C)C)C1CCS(=O)(=O)C1 (stereo not given)	?	-7.9%	9.6	-3.4	-7.6%
O=C(N/N=C/c1ccc([N+](=O)[O-])o1)c1cc2ccccc2o1	?	?	-10.7	11.3	-19.5%
CCOc1nc(C)cc(C)c1S(=O)(=O)c1ccc(Cl)cc1	-18.1%	-22.1%	-4.7	9.5	-7.7%
CC(C)N(CCO)Cc1nc(C(c2ccccc2)c2ccccc2)no1	9.28µM*	?	-3.4	-1.1	21.4%
O=C(Nc1ccccn1)c1ccc([N+](=O)[O-])cc1Cl	71.2%	40.6%	34.8	16.1*	6.6%
COc1ccc(S(=O)(=O)N/N=C\c2ccc([N+](=O)[O-])o2)c(OC)c1	10.4µM*	2.7%	-8.5	-2.6	-6.2%
Clc1ccc(CN2CCSCC2)cc1Cl	-18.2%	-15.2%	-2.1	-3.0	3.4%
CC(C)=CCOc1ccc(/C=C/C(=O)c2ccc(OCC=C(C)C)cc2OCC(=O)O)cc1	-17.2%	-12.1%	21.3	6.9	nt
O=C(CN1CCCCC1)Nc1ccc(S(=O)(=O)N2CCCCCC2)cc1	nt	?	-3.7	-0.2	-8.0%
Cc1c(C)n(Cc2ccccc2)c2ccc(C(=O)NCCN3CCOCC3)cc12	-2.3%	-10.4%	-7.1	-6.0	15.4%
Cc1csc(NC(=O)c2ccc(C)c([N+](=O)[O-])c2)n1	?	282.1%	45.1	41.9*	9.2%
O=C(NC(=S)Nc1nc(-c2ccc(Br)cc2)cs1)c1ccco1	4.4%	29.1%	25.5	0.7	nt
Cc1ccsc1/C=N/NC(=O)c1ccco1	31.6%	25.0%	46.3*	24.2*	1.8%
O=C(Nc1ccccc1)c1cc2n(n1)C(C(F)(F)F)CC(C1CC1)N2 (stereo not given)	21.0%	32.9%	58.5*	36.3*	-5.6%
Cn1c(=O)c2c(nc(NCc3ccccc3)n2Cc2ccc(F)cc2)n(C)c1=O	14.7µM*	?	3.0	-0.5	-74.2%
O=C(Nc1ccc2c(c1)OCO2)N1CCN(c2ccccc2)CC1	-10.6%	-5.6%	21.3	10.1	6.3%
SMILES	Pf growth 96h	Pf growth 48h	Shiga inhibitor	Cycloheximide cs	NS1 function inh
O=[N+]([O-])c1cccc(/C=N/NC2=NS(=O)(=O)c3ccccc32)c1	-1.2%	?	-2.0	1.6	nt
Cc1sc(NC(=O)C2CCCCC2C(=O)O)c(C(N)=O)c1-c1ccc(C(C)(C)C)cc1 (stereo not given)	33.8%	2.0%	-11.3	-2.2	6.0%
O=C1CCC(C(=O)Nc2ccc([N+](=O)[O-])cc2)N1 (stereo not given)	0.0%	31.2%	nt	nt	nt
O=C(O)Cc1csc(-c2ccccc2)n1	-13.2%[1.15 µM]	-28.0%	21.0	16.3	2.0%
CCC(=O)Nc1c(OC(=O)CC)ccc2c(C)cc(=O)oc12	3.7µM*	-8.9%	10.4	-4.9	-1.8%
C=C(C)CSc1nnc(-c2ccc(OC)cc2)n1N	30.2%	47.3%	53.3*	44.6*	-5.9%

Bioassay records (PubChem)
